Data: PubChem BioAssay (NCATS)
Inconclusive results are not listed. Active and inactive are the calls of the source. Unless noted, the call rests on the fitted dose curve; in most records, active means well fitted curve in the direction sought with a large enough effect; inconclusive means small, poorly fitted or top-dose-only effect, or another doubt; inactive means no such curve, though single readings can be large; an effect the other way counts as inactive or inconclusive.

Columns and labels:
[1] = AP1 Signaling Pathway (AID 357; active means well fitted curve in either direction with a large enough effect, not every such curve was filed as active; further: on the % scale 0 is the no-effect control and ±100 the full control effect); details: ME-180 AP-1-bla reporter, EGF-induced, beta-lactamase ratio, 5 h; at 7.69 µM (top of the series) unless noted
Method in brief: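 AP-1-bla ME-180 cells with beta-lactamase reporter under AP-1 response element, stimulated with EC50 EGF; compounds titrated, 5 hours at 37 degrees Celsius. CCF4 read at 460/530 nm ratio; positive and negative modulators judged by AC50.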

[2] = target: Cytochrome P450 1A2 (Homo sapiens) (UniProt P05177); assay: p450-cyp1a2 (AID 410; calls by dose curve; further: potency means the concentration at half of the fitted maximal effect)
Sequence of Cytochrome P450 1A2 (Homo sapiens) (P05177 whole entry, looked up): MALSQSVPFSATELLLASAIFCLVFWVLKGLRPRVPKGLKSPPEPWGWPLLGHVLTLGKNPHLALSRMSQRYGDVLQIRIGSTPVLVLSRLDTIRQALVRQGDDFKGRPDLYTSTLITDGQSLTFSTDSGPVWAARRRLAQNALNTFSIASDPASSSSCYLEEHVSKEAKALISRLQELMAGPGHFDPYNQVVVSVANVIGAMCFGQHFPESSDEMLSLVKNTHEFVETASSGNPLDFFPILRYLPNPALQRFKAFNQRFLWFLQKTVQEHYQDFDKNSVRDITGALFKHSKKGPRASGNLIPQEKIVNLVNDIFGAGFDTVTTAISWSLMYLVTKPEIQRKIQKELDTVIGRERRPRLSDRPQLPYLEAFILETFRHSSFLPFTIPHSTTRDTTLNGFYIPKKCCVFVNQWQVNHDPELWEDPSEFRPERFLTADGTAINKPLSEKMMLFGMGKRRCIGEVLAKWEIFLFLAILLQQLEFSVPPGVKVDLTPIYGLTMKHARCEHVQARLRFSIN
Method in brief: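 Luminescent demethylation readout: Luciferin-ME (100uM, equal to Km) turned over by 20nM CYP1A2 for 60 min at room temperature after NADPH regeneration addition, following 10 min compound preincubation. Normalization used 57 uM furafylline as full inhibition.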

[3] = NFAT Signaling Pathway (AID 444; active means well fitted curve in either direction with a large enough effect, not every such curve was filed as active;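 further: carbachol stimulus at about its EC50 of 1 µM final; on the % scale 0 is the no-effect control and ±100 the full control effect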); details: Jurkat NFAT-bla M1, carbachol, beta-lactamase ratio, 5 h; at 7.69 µM (top of the series) unless noted
Method in brief: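 Read-out: CCF4 FRET ratio (460 nm/530 nm) after 1 h RT dye loading, used for %activity and AC50 from titration series. Cells: Jurkat NFAT-β-lactamase/M1 line, treated with compound plus 1 uM carbachol for 5 h, 37 °C.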

[4] = Stat Signaling Pathway (AID 446; active means well fitted curve in either direction with a large enough effect, not every such curve was filed as active;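 further: ME-180 cervical cancer cells given 40 pM IL-6 alongside compound; SIE-controlled beta-lactamase reporter measured as 460/530 nm FRET emission ratio; on the % scale 0 is the no-effect control and ±100 the full control effect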); details: ME-180 (cervical carcinoma) SIE beta-lactamase reporter, IL-6 stimulated, 5 h; at 7.69 µM (top of the series) unless noted
Method in brief: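 Overnight-plated ME-180 cells bearing a STAT Inducible Element beta-lactamase reporter; 5 h co-exposure to compound and 40 pM IL-6; values normalized to 300 pM IL-6 and 125 nM JAK inhibitor controls.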

[5] = target: Glucocorticoid receptor (Homo sapiens) (UniProt P04150); assay: GR-GFP Redistribution (AID 450;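 active means compounds whose dose series gives a full or clear partial fitted curve of increased nuclear translocation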; further: potency means the concentration at half of the fitted maximal effect); details: U2OS GR-GFP nuclear translocation, laser cytometry, 2 h
Sequence of Glucocorticoid receptor (Homo sapiens) (P04150 whole entry, looked up, the tested form may be a part): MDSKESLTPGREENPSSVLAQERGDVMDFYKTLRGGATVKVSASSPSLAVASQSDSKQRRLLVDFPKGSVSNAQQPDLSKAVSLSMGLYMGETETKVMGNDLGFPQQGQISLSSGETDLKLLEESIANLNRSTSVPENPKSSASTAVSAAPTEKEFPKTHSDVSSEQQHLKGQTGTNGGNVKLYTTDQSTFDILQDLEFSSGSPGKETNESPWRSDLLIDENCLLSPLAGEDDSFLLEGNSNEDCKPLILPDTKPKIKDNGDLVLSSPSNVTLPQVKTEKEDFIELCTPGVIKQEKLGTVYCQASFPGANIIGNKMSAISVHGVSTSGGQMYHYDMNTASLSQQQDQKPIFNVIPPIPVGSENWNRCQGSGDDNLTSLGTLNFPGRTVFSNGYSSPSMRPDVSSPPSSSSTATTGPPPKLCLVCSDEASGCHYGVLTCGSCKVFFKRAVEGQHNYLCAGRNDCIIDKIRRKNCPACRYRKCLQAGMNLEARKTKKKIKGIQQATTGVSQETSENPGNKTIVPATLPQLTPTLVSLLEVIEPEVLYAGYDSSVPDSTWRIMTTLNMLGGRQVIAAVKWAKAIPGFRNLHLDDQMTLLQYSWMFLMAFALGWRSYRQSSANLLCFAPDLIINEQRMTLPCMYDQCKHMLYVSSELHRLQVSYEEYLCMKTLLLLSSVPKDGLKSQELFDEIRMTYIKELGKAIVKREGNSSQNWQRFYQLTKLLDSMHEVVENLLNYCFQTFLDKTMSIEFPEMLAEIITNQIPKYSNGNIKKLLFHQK

[6] = target: Glucocorticoid receptor (Homo sapiens) (UniProt P04150); assay: GR-EFC Redistribution (AID 451; calls by dose curve; further: potency means the concentration at half of the fitted maximal effect); details: CHO-K1 GR-EFC translocation, beta-gal luminescence, 2 h
Method in brief: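 Translocation of GR-ED fusion to nuclear EA restores b-gal, read by luminescence after 1 h room-temperature detection. Engineered CHO-K1 biosensor cells, 1,000/well, exposed 2 h at 37 C to titrations up to 46 uM final.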

[7] = target: Mitogen-activated protein kinase 10 (Mus musculus) (UniProt Q61831); assay: JNK3 AlphaScreen Assay (AID 530; active means well fitted curve in either direction with a large enough effect, not every such curve was filed as active;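 further: kinase came from lysate of stimulated human HepG2 cells; signal reports phosphorylation of biotinylated GST-cJun 1-79 at Ser73 with 10 µM ATP; on the % scale 0 is the no-effect control and ±100 the full control effect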)
Method in brief: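 qHTS titrations with 15 min compound pre-incubation before adding ATP (10 uM final). Read-out: AlphaScreen of Ser73-phosphorylated biotin-GST-cJun using HepG2 lysate JNK3 activated by IL-1β and TNFα.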

[8] = target: 3',5'-cyclic-AMP phosphodiesterase 4B (Homo sapiens) (UniProt Q07343); assay: qHTS Assay for Inhibitors of PDE-IV (AID 607; active means well fitted activation curve with a large enough effect in the main read-out, with a control signal flat, not every such curve was filed as active; further: % of control where 0% means no effect)
Sequence of 3',5'-cyclic-AMP phosphodiesterase 4B (Homo sapiens) (Q07343 whole entry, looked up): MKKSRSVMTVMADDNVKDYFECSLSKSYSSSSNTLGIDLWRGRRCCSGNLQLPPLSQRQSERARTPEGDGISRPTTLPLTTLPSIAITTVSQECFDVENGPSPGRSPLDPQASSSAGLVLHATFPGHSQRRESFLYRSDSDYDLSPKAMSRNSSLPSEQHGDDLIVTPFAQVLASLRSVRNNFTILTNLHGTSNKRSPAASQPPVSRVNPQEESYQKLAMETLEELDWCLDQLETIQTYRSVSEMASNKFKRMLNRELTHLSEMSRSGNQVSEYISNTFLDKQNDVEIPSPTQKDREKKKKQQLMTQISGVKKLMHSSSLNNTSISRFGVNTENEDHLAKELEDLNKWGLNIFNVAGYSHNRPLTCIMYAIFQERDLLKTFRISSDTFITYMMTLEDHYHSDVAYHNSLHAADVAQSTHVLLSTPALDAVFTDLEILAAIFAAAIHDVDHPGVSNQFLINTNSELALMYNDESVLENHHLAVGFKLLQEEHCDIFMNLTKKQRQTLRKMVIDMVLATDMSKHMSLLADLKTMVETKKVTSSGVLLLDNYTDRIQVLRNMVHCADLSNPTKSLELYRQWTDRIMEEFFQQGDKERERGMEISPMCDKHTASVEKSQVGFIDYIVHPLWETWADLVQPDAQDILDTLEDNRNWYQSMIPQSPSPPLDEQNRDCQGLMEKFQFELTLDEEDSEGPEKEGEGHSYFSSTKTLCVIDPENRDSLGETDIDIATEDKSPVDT
Method in brief: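 Live HEK293 cells with a modified cyclic nucleotide-gated (CNG) channel report intracellular cAMP via membrane-potential dye fluorescence (ex 535/em 590 nm). Endogenous PDE-IV was targeted. Compounds were tested at up to 22.9 uM final; RO 20-1724 100 uM served as control.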

[9] = target: Cytochrome P450 3A4 (Homo sapiens) (UniProt P08684); assay: qHTS Assay for Inhibitors and Substrates of Cytochrome P450 3A4 (AID 884); further: potency means the concentration at half of the fitted maximal effect; nearly all actives have a fitted effect of over 50% in size
Sequence of Cytochrome P450 3A4 (Homo sapiens) (P08684 whole entry, looked up): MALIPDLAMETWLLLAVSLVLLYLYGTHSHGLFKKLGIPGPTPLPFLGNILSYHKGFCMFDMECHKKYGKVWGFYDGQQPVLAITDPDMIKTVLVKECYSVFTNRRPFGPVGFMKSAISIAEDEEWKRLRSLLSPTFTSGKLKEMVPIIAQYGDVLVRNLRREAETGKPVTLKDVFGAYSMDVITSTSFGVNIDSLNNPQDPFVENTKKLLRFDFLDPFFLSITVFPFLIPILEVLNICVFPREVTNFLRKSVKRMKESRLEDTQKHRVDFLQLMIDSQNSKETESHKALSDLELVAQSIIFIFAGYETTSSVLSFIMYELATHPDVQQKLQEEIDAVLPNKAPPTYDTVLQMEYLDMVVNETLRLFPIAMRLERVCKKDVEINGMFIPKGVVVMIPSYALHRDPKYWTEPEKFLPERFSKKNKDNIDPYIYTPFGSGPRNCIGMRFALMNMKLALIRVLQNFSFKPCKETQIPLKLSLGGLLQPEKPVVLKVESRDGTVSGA
Method in brief: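 Luminescent readout of luciferin produced by CYP3A4 (20 nM) dealkylation of Luciferin-PPXE, 25 uM (its KM). NADPH-driven reaction ran 60 min at RT after 10 min compound preincubation; data scaled to 57 uM ketoconazole as 100% inhibition.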

[10] = target: Cytochrome P450 3A4 (Homo sapiens) (UniProt P08684); assay: qHTS Assay for Activators of Cytochrome P450 3A4 (AID 885); further: nearly all actives have a fitted effect of over 65% in size
Method in brief: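 Using 20nM recombinant human CYP3A4 in potassium phosphate (200mM), substrate Luciferin-PPXE at 25uM, luminescent luciferin detection followed a 60-min RT NADPH reaction; data scaled to 57 uM ketoconazole.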

[11] = qHTS Assay for Lipid Storage Modulators (AID 1519; calls by dose curve); details: Drosophila S3 cells, BODIPY lipid droplet/cell ratio, laser cytometry, cells loaded with oleic acid; for activity change, negative = inhibition: at 57.5 µM (top of the series)
Method in brief: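 Cells seeded at 5,000 per well were treated with compounds over a concentration series and loaded with oleic acid (400 uM, as added). Lipid droplet fluorescence (488 nm excitation, 500-530 nm channel) was read by laser-scanning cytometry and normalized to 20 uM Triacsin C.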

[12] = target: Dual specificity protein kinase CLK4 (Homo sapiens) (UniProt Q9HAZ1); assay: qHTS Assay for Inhibitors of CDC-like Kinase 4 (Kinase-Glo Assay) (AID 1770); further: nearly all actives have a fitted effect of over 65% in size; further: potency means the concentration at half of the fitted maximal effect
Sequence of Dual specificity protein kinase CLK4 (Homo sapiens) (Q9HAZ1 whole entry, looked up): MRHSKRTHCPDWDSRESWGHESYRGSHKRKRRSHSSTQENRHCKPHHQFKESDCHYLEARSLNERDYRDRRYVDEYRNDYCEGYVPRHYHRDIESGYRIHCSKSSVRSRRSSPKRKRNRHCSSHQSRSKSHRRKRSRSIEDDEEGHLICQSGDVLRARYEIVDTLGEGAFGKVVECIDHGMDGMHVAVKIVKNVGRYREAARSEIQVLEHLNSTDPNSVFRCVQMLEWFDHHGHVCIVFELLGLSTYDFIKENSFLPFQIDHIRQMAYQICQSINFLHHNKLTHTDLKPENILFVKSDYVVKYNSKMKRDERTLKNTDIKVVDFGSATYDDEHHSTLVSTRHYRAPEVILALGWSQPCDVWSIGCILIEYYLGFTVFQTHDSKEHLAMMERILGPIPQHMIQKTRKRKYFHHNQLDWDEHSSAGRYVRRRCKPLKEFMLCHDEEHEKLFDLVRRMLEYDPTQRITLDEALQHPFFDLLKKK
Method in brief: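 Inhibition was judged from remaining ATP, measured by Ultra-Glo luciferase bioluminescence after Clk4 (25 nM) had acted on RS peptide at 1 uM ATP for 4.5 hours, room temperature.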

[13] = target: Dual specificity protein kinase CLK4 (Homo sapiens) (UniProt Q9HAZ1); assay: qHTS Assay for Inhibitors of CDC-like Kinase 4 (ADP-Glo Assay) (AID 1771); further: nearly all actives have a fitted effect of over 70% in size; further: potency means the concentration at half of the fitted maximal effect
Method in brief: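 ADP production was read by ADP-Glo luminescence after residual ATP depletion, following 1 h room-temperature reaction of 25 nM Clk4, 1 uM ATP and 100 uM RS peptide with MgCl2, EGTA, DTT and Triton X-100.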

[14] = target: Dual specificity protein kinase CLK4 (Homo sapiens) (UniProt Q9HAZ1); assay: qHTS Assay for Inhibitors of CDC-like Kinase 4 (ADP-FP Assay) (AID 1795); further: nearly all actives have a fitted effect of over 60% in size; further: potency means the concentration at half of the fitted maximal effect
Method in brief: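 Inhibition of ADP formation by 6.25 nM Clk4 is measured using 1 uM ATP and 100 uM RS repeat peptide over one hour. Produced ADP displaces a fluorescent tracer from antibody, lowering polarization.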

[15] = target: Ubiquitin carboxyl-terminal hydrolase 1 (Homo sapiens) (UniProt O94782); assay: Inhibitors of USP1/UAF1: Pilot qHTS (AID 504865); further: nearly all actives have a fitted effect of over 35% in size; further: potency means the concentration at half of the fitted maximal effect
Sequence of Ubiquitin carboxyl-terminal hydrolase 1 (Homo sapiens) (O94782 whole entry, looked up): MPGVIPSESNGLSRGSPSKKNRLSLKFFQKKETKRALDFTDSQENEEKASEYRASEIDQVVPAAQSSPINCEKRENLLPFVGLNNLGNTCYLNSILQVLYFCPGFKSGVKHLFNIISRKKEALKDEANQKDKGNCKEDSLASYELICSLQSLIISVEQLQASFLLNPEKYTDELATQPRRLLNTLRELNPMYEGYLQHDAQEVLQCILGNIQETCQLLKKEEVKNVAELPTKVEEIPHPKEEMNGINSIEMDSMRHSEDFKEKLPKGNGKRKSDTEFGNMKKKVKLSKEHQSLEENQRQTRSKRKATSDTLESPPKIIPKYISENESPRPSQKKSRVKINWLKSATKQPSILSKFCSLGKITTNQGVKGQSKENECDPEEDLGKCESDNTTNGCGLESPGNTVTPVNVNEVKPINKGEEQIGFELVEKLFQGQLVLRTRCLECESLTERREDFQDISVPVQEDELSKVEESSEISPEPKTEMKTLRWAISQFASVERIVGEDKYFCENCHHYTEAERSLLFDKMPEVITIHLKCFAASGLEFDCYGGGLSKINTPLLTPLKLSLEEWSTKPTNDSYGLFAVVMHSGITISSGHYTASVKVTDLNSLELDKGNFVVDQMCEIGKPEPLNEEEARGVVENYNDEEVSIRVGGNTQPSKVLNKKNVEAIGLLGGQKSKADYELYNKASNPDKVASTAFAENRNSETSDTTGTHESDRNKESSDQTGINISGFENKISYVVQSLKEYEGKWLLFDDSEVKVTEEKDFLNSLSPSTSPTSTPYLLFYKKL
Method in brief: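 Kinetic fluorescence assay: 1nM USP1/UAF1, 15 min compound preincubation, then 150nM Ub-Rho; 480/540 nm.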

[16] = Primary qHTS for small molecule stabilizers of the endoplasmic reticulum resident proteome: Secreted ER Calcium Modulated Protein (SERCaMP) assay (AID 1508630); further: on the % scale 0 is the no-effect control and ±100 the full control effect
Method in brief: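 The SH-SY5Y reporter protocol was run at 3 concentrations up to 38.3 uM (primary) or 11 concentrations (follow-up): 16 h compound, 100 nM thapsigargin for 4 h, then extracellular luciferase luminescence.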

[17] = target: Lysosomal acid glucosylceramidase (Homo sapiens) (UniProt P04062); assay: Glucocerebrosidase-p2 (AID 348; in the data active means potency below about 10 µM; further: potency means the concentration at half of the fitted maximal effect); details: purified GBA, blue fluorogenic substrate, 40 min
Sequence of Lysosomal acid glucosylceramidase (Homo sapiens) (P04062 whole entry, looked up): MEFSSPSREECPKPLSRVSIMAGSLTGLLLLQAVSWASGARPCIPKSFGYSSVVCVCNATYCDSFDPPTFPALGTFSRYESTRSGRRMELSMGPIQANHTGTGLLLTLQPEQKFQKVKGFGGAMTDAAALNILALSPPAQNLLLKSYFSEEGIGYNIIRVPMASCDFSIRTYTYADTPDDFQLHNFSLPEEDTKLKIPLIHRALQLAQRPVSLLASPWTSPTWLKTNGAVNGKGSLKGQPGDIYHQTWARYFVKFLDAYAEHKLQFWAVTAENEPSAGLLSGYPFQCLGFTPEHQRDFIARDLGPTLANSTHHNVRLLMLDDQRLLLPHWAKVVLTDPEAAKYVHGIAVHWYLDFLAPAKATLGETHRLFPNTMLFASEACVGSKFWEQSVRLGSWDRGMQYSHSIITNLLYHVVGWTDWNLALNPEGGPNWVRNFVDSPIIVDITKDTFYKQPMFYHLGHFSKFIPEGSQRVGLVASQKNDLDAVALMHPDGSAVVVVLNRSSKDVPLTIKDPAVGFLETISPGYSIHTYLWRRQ
Method in brief: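 Normal human glucocerebrosidase (0.2 nM) with blue fluorogenic substrate (80 uM final) in citrate/phosphate pH 5.9 with 10mM sodium taurocholate, 0.01% tween-20; 40 min RT, NaOH/glycine stop; fluorescence Ex 365/Em 440; AC50 from a titration from 0.6 nM upwards.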

[18] = target: Cytochrome P450 2C19 (Homo sapiens) (UniProt P33261); assay: qHTS Assay for Inhibitors and Substrates of Cytochrome P450 2C19 (AID 899); further: on the % scale 0 is the no-effect control and ±100 the full control effect; nearly all actives have a fitted effect of over 60% in size
Sequence of Cytochrome P450 2C19 (Homo sapiens) (P33261 whole entry, looked up): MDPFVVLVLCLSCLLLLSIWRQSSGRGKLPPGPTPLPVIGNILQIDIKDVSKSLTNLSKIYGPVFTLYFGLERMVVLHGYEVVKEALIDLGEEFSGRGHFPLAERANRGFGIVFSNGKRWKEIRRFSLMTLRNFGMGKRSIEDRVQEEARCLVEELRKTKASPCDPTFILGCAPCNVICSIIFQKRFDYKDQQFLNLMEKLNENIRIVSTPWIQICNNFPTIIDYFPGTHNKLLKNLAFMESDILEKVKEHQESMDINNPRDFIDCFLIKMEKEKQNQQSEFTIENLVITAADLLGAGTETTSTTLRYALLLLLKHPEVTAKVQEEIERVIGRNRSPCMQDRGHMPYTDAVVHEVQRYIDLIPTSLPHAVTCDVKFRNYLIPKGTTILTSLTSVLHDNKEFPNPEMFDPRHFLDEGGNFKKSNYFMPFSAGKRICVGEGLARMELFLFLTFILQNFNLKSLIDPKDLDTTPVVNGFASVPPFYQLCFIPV
Method in brief: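 5nM enzyme + 10uM Luciferin-H EGE (=KM), 50mM KPO4; cpd pin-transferred, 10 min 37C; NADPH regen, 60 min 37C; stopped w/ luciferin detection reagent, 20 min; luminescence. Normalized to 57uM ketoconazole (AC100).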

[19] = measured here: cell count channel max response
[20] = measured here: lipid channel max response

Cc1ccccc1-c1nccc(NCc2cccs2)n1
inactive: activity change, negative = inhibition [1] -5.62% | activity change, negative = inhibition [3] 1.22% | activity, negative = inhibition [4] 3.98% | Potency [5] > 46 µM | Potency [6] > 46 µM | outcome [7] | Potency [8] | Potency [10] | activity change, negative = inhibition [11] 6.73% | Potency [12] | Potency [13] | Potency [14] | Potency [16]
-2.46%: max response [11, 19]
active: Potency [2] 0.501 µM | Potency [9] 2 µM | Potency [15] 25.1 µM
6%: max response [11, 20]

CC(=O)NCCNc1ncnc2ccc(-c3ccoc3)cc12
-3.36%: max response [11, 20]
active: Potency [2] 12.6 µM | Potency [12] 0.891 µM | Potency [13] 1 µM | Potency [14] 0.355 µM
inactive: activity change, negative = inhibition [1] -5.21% | activity change, negative = inhibition [3] 17.6% | activity, negative = inhibition [4] 3.17% | Potency [5] > 46 µM | outcome [7] | Potency [8] | activity change, negative = inhibition [11] 1.77% | Potency [15] | Potency [16]
-0.704%: max response [11, 19]

COc1ccc(-c2nc3cnc(Oc4cccc(Cl)c4)nc3n(C3CC3)c2=O)cc1
-19.7%: max response [11, 20]
inactive: Potency [17] > 11.4 µM | activity change, negative = inhibition [3] -3.56% | Potency [6] > 46 µM | outcome [7] | Potency [8] | activity change, negative = inhibition [11] -3.67% | Potency [12] | Potency [13] | Potency [14] | Potency [15] | Potency [16]
-15.3%: max response [11, 19]

COc1ccc(-c2nc3cnc(N4CCN(C)CC4)nc3n(Cc3cccs3)c2=O)cc1
17.6%: max response [11, 19]
inactive: Potency [17] > 11.4 µM | Potency [5] > 9.22 µM | Potency [6] > 46 µM | Potency [8] | Potency [18] | activity change, negative = inhibition [11] 1.59% | Potency [12] | Potency [13] | Potency [14] | Potency [15] | Potency [16]
18%: max response [11, 20]

COCCn1c(=O)cnc2cnc(Nc3ccccc3)nc21
active: Potency [2] 1 µM | Potency [12] 3.55 µM | Potency [13] 3.16 µM | Potency [14] 2.82 µM
inactive: Potency [17] > 11.4 µM | Potency [5] > 9.22 µM | outcome [7] | Potency [8] | activity change, negative = inhibition [11] -9% | Potency [15] | Potency [16]
-12.1%: max response [11, 20]
-2.6%: max response [11, 19]
